Experimental findings from PubChem BioAssay (NCATS) are described below.

Records with an inconclusive call do not appear. The source made the active and inactive calls. Unless noted, calls come from the whole dose curve; as a rule, active = well fitted curve in the direction sought with a large enough effect; inconclusive = small, poorly fitted or top-dose-only effect, or another doubt; inactive = no such curve, though single readings can be large; an effect the other way counts as inactive or inconclusive.

For assay [1], the target named is Estrogen receptor (Homo sapiens) (UniProt P03372). The assay can be described thus: qHTS assay for small molecule antagonists of estrogen receptor alpha signaling (AID 588513; active = well fitted curve in the direction sought with a large enough effect in the signal ratio, with a control signal flat, not every such curve was filed as active; the % refers to the signal ratio; note: % is set by controls: 0 for no effect and ±100 for the full control effect). The gist of the method: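 Antagonist-mode qHTS in ER-alpha-UAS-bla HEK 293 cells: compound titration, 0.5nM estradiol for 18 h, CCF4 fluorescence, Hill-derived IC50.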
Estrogen receptor (Homo sapiens), sequence (P03372 whole entry, looked up): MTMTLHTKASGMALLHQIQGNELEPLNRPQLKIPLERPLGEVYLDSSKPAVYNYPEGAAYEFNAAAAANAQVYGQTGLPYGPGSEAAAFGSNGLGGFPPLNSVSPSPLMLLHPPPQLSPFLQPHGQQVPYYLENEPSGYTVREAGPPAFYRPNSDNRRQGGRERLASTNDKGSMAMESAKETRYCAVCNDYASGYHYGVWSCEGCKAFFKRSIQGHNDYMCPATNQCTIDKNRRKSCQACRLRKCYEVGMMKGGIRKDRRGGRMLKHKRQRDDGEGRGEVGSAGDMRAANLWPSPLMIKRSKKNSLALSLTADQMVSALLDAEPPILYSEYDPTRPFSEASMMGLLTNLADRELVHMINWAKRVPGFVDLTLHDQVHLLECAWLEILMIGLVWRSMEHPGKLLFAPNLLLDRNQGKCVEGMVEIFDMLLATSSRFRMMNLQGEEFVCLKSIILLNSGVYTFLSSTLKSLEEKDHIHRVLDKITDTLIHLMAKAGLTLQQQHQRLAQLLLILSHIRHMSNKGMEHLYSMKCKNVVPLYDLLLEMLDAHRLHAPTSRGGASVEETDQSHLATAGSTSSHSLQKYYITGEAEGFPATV
For orientation: qHTS replaces the single test concentration by a dilution series.

Assay [2] shares this target. Kind of assay: qHTS assay for small molecule agonists of estrogen receptor alpha signaling (AID 588514; calls by dose curve;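 note: 0% = vehicle only and 100% = reference agonist; nearly all actives have a fitted effect of over 70% in size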). The procedure, abridged: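 Reporter-gene assay. […] controls beta-lactamase in HEK 293 GripTite cells; after 18 hrs with compound, CCF4 substrate is added for 2 hrs and fluorescence is read.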
The target in assay [3] is Glucocorticoid receptor (Homo sapiens) (UniProt P04150). Kind of assay: qHTS assay for small molecule agonists of glucocorticoid receptor signaling (AID 588532; active = well fitted curve in the direction sought with a large enough effect in the signal ratio, with a control signal flat; the % refers to the signal ratio;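 note: 100% = dexamethasone at 0.1 µM and 0% = DMSO only wells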). The settings on record: HeLa MMTV-bla, beta-lactamase ratio, agonist, 18 h; stronger effect = higher value; percent of dexamethasone control, DMSO zero. The procedure, abridged: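 MMTV-bla HeLa, beta-lactamase reporter; medium with 1% charcoal/dextran-stripped FBS; cpds up to 92 uM, 18 h, 37 C; CCF4 readout 460/530 nm; Hill fit → EC50, efficacy vs 0.1 uM dexamethasone = 100%.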
Glucocorticoid receptor (Homo sapiens), sequence (P04150 whole entry, looked up): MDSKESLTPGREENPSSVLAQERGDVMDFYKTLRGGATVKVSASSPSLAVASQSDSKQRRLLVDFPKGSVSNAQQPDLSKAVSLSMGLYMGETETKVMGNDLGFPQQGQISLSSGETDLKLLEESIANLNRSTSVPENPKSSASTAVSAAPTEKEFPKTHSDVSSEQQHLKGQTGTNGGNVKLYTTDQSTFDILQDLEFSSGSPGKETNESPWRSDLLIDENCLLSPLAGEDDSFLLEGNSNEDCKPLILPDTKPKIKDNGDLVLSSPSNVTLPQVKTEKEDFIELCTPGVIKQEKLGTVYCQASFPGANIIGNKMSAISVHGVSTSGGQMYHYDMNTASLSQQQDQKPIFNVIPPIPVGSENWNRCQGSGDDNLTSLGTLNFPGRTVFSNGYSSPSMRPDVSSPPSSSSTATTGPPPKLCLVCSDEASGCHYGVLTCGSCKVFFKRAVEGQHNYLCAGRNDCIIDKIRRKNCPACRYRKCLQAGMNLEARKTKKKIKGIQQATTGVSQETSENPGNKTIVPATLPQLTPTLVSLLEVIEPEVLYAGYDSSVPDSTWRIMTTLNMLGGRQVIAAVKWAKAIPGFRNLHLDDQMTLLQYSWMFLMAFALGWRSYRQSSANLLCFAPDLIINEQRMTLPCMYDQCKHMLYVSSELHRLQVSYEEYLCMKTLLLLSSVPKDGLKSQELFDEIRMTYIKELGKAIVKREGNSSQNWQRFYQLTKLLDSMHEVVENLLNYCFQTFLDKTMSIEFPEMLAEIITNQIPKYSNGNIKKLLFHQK

Assay [4] shares this target. The assay can be described thus: qHTS assay for small molecule antagonists of glucocorticoid receptor signaling (AID 588533; active = well fitted inhibition curve with a large enough effect in the signal ratio, with a control signal flat, not every such curve was filed as active; the % refers to the signal ratio;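 note: cells stimulated with 2 nM dexamethasone as agonist; % is set by controls: 0 for no effect and ±100 for the full control effect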). The procedure, abridged:
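Antagonist-mode qHTS: compound titrations added to GRE-bla HeLa cells, then dexamethasone 2 nM final; 18 h, 37 C. CCF4 FRET fluorescence normalized to dexamethasone and DMSO; IC50 from Hill fit.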

Assay [5] is described as follows: qHTS assay for small molecule agonists of retinoid X receptor alpha signaling (AID 588544; calls by dose curve;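 for activation: 0% = DMSO basal wells and 100% = reference agonist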). The conditions noted are these: HEK293T RXRa-UAS-bla, beta-lactamase reporter, 18 h; 530 nm emission.
The target of assay [6] is Retinoic acid receptor RXR-alpha (Homo sapiens) (UniProt P19793). The description is as above.
Retinoic acid receptor RXR-alpha (Homo sapiens), sequence (P19793 whole entry, looked up): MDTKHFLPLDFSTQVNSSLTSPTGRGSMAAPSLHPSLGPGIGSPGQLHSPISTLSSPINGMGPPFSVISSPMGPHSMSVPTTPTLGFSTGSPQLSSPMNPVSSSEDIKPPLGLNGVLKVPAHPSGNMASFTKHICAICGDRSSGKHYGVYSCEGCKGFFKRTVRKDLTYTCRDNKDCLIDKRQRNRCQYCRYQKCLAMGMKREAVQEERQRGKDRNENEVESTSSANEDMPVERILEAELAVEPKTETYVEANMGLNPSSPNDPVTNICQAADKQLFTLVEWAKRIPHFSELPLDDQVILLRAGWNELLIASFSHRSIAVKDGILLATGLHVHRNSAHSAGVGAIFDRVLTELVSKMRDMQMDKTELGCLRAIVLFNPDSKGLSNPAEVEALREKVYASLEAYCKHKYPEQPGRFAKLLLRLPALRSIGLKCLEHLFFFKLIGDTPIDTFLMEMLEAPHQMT
Assay [7] deals with Thyroid hormone receptor beta (Homo sapiens) (UniProt P10828). The assay can be described thus: qHTS assay for small molecule agonists of thyroid hormone receptor beta signaling (AID 588545; calls by dose curve). The procedure, abridged:
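HEK 293 TR-UAS-bla; agonist mode; 18 hrs, 37 C; CCF4, ex 405/em 460 and 530 nm; norm. T3 10 nM = 100%, DMSO = 0%; Hill fit → EC50, efficacy.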

Assay [8] can be described thus: qHTS assay for small molecule antagonists of retinoid X receptor alpha signaling (AID 588546; active = well fitted inhibition curve with a large enough effect in the signal ratio, with a control signal flat, not every such curve was filed as active; the % refers to the signal ratio;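 note: cells stimulated with 9-cis-retinoic acid as agonist; % is set by controls: 0 for no effect and ±100 for the full control effect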). The conditions noted are these: HEK293T RXRa-UAS-bla, beta-lactamase ratio, antagonist mode; measured here: W530 green channel, cytotoxicity proxy. The procedure, abridged:
(§1)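 Beta-lactamase reporter inhibition, read as CCF4 fluorescence ratio (ex 405, em 460/530 nm) after 2 h at RT. HEK293T UAS-bla cells, 2500/well, were stimulated with 9-cis-RA at 500 or 100 nM final alongside test compound for 18 h at 37 C.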

Assay [9] concerns the target Retinoic acid receptor RXR-alpha (Homo sapiens) (UniProt P19793). Described as above. The conditions noted are these: HEK293T RXRa-UAS-bla, beta-lactamase ratio, antagonist mode. The gist of the method: as §1
A short description of assay [10]: qHTS assay for small molecule activators of the nuclear factor-kappa B (NF-kB) signaling pathway (AID 651749; active = well fitted activation curve with a large enough effect in the signal ratio; the % refers to the signal ratio; note: series mostly up to about 77 µM; % of control where 0% means no effect). The settings on record: NF-kB-bla ME-180 cells, beta-lactamase FRET ratio, 16 h; activation: stronger effect = higher value. The procedure, abridged:
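ME-180 cells stably carrying a beta-lactamase reporter under an NF-kB response element were exposed to compound or DMSO vehicle for 16 hr at 37C, 5% CO2. Pathway activation was read by FRET, since reporter expression disrupts FRET.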

Assay [11] can be described thus: qHTS assay for environmental chemicals that activate the Aryl hydrocarbon Receptor (AhR) signaling pathway (AID 651777). Note: % of control where 0% means no effect; nearly all actives have a fitted effect of over 15% in size. The settings on record: 1A2-DRE human hepatoma cells, luciferase, 24 h; activation: stronger effect = higher value. The gist of the method:
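Luminescence (One-Glo, 30 min, room temperature) reports AhR-driven luciferase in stably transfected human hepatoma cells bearing DRE and CYP1A2 promoter. Cells (1,200/well) were treated with compound for 24 hr at 37 C in qHTS format.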

Assay [12] addresses Peroxisome proliferator-activated receptor alpha (Homo sapiens) (UniProt Q07869). Kind of assay: qHTS assay for small molecule agonists of the peroxisome proliferator-activated receptor alpha (PPARalpha) signaling pathway (AID 651778). Note: % of control where 0% means no effect. The conditions noted are these: PathHunter PPARalpha complementation, chemiluminescence, 6 h; max response: stronger effect = higher value. The gist of the method: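 Cells plated at 2,000/well and held overnight at 37 C, 5% CO2, then compound added by pin tool for 6 hr; after PathHunter detection reagent and 60 min at room temperature, chemiluminescence from enzyme complementation was read.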

Assay [13] can be described thus: qHTS assay for small molecule agonists of the antioxidant response element (ARE) signaling pathway measured by Nrf2-dependant transcriptional activity - cell viability counter screen (AID 720653; active = well fitted curve in the direction sought with a large enough effect in the repeat runs; an effect the other way counts as inactive or inconclusive; note: % is set by controls: 0 for no effect and ±100 for the full control effect). The conditions noted are these: ARE-bla HepG2 viability, CellTiter-Glo ATP luminescence, 16 h; max response: stronger effect = lower value. The gist of the method: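 ARE-bla HepG2 cells (2,000/well) rested 5 hrs at 37C/5% CO2, then exposed to compounds in DMSO for 16 hrs. Viability was read in the same wells as intracellular ATP by luminescence, 30 min at room temperature after reagent addition.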

Assay [14] is described as follows: qHTS assay for cell viability of HEK293 cells (AID 743288). Note: % is set by controls: 0 for no effect and ±100 for the full control effect; nearly all actives have a fitted effect of over 50% in size. The conditions noted are these: ATP luminescence (CellTiter-Glo), 18 h; max response: stronger effect = lower value. The procedure, abridged: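 Luminescent ATP quantitation served as the viability read-out. Cells (parental HEK293, 2,000/well) received compounds after at least 5 h at 37 C and were exposed for 18 h before a 30 min room-temperature reagent step.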

In assay [15] the target is Nuclear receptor subfamily 1 group I member 2 (Rattus norvegicus) (UniProt Q9R1A7). The assay can be described thus: qHTS assay for small molecule activators of the rat pregnane X receptor (rPXR) signaling pathway (AID 651751; call rule not given here; note: 0% is about no effect). The settings on record: rPXR reporter cells, luciferase (One-Glo), 24 h.
Nuclear receptor subfamily 1 group I member 2 (Rattus norvegicus), sequence (Q9R1A7 whole entry, looked up): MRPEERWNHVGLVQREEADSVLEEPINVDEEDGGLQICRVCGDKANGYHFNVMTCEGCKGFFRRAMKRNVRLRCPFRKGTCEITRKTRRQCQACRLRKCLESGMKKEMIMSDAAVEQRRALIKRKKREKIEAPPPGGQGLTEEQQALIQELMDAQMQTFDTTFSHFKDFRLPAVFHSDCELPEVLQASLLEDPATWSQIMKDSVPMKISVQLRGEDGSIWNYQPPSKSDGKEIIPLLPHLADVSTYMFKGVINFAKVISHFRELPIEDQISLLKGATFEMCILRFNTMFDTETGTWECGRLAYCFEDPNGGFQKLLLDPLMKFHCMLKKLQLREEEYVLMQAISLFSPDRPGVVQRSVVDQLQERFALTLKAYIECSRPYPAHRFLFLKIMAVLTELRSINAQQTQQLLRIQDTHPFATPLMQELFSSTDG
A short description of assay [16]: qHTS assay for small molecule antagonists of peroxisome proliferator-activated receptor delta signaling (AID 588535; active = well fitted inhibition curve with a large enough effect in the signal ratio, with a control signal flat, not every such curve was filed as active; the % refers to the signal ratio;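 for max response: cells co-treated with a PPAR-delta agonist as stimulator during compound exposure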). The settings on record: HEK293T PPARd-UAS-bla, beta-lactamase FRET ratio, 18 h; 460 nm channel. The gist of the method: (§2)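 GeneBLAzer PPAR-delta-UAS-bla HEK293T cells in medium with 2% charcoal/dextran FBS were preincubated 5 hrs at 37 C, then given compounds, incubated 18 hrs at 37 C, and read by CCF4 beta-lactamase fluorescence; IC50 from Hill fits.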

Assay [17] addresses Peroxisome proliferator-activated receptor delta (Homo sapiens) (UniProt Q03181). The description is as above. The gist of the method: as §2
A short description of assay [18]: qHTS assay for small molecule agonists of the antioxidant response element (ARE) signaling pathway measured by Nrf2-dependant transcriptional activity (AID 720636; active = well fitted curve in the direction sought with a large enough effect in the repeat runs; an effect the other way counts as inactive or inconclusive; note: % of control where 0% means no effect). The gist of the method: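 Nrf2-dependent transcription read as ONE-Glo luciferase signal from ARE-luc HepG2 reporter cells after 16 hr compound treatment at 37 C, 5% CO2, in assay medium with 1% dialyzed FBS.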

A short description of assay [19]: qHTS assay for cell viability of the p53RE-bla HCT-116 cell line (AID 743292). Note: % is set by controls: 0 for no effect and ±100 for the full control effect; nearly all actives have a fitted effect of over 55% in size. The procedure, abridged: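 ATP-based luminescent viability (CellTiter-Glo, 30 min RT) after 16 h compound treatment at 37 C of p53RE-bla HCT-116 cells, seeded at 4,000 cells/well and rested 5 h before dosing.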
A short description of assay [20]: qHTS assay for small molecule activators of the human pregnane X receptor (PXR) signaling pathway (AID 720659; call rule not given here; note: 0% is about no effect).

Peroxisome proliferator-activated receptor alpha (Homo sapiens), sequence (Q07869 whole entry, looked up): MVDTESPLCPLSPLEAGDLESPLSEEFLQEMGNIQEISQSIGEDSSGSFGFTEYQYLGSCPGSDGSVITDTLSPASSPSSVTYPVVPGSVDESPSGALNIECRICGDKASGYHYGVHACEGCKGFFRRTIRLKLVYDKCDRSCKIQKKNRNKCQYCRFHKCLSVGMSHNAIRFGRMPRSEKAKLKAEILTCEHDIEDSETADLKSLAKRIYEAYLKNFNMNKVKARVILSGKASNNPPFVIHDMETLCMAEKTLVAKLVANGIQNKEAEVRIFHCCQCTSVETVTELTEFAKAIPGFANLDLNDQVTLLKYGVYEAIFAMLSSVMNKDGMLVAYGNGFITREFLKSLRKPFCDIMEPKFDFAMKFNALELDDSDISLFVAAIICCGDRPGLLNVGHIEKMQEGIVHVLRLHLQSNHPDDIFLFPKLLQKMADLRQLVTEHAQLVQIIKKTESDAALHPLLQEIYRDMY
Peroxisome proliferator-activated receptor delta (Homo sapiens), sequence (Q03181 whole entry, looked up): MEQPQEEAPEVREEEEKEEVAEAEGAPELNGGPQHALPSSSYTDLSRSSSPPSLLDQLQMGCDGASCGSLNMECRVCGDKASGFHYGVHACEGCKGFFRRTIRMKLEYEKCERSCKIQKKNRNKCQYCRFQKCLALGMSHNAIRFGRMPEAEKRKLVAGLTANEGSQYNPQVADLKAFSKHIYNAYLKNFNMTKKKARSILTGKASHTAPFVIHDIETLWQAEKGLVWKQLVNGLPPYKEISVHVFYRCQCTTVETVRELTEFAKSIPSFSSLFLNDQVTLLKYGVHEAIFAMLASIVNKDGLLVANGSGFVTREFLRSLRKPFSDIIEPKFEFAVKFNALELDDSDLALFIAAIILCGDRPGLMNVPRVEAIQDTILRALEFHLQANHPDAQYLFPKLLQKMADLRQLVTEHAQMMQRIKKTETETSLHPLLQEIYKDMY
Thyroid hormone receptor beta (Homo sapiens), sequence (P10828 whole entry, looked up): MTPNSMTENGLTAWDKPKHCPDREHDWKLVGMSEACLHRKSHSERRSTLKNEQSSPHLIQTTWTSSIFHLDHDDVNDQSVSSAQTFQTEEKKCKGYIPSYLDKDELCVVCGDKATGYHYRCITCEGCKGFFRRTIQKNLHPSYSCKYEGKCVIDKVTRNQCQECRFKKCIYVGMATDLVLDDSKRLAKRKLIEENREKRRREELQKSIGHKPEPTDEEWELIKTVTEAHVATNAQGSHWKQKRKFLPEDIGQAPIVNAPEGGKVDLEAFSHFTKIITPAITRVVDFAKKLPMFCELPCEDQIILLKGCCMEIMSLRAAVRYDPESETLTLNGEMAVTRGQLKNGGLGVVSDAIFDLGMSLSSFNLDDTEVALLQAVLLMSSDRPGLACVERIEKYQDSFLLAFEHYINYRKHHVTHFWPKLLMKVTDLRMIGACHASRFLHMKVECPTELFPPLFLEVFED

`O=C(O)c1ccc2c(c1)C(=O)OC2=O`: the Potency result in assay [1], in assay [2], in assay [4], in assay [6] and in assay [7] was “inactive” in each case. In addition, the values for the activation in [3], in assay [10] and in assay [11] were 1.9% (inactive), 0.891% (inactive) and 1.29% (inactive), respectively. Further, the max response in assay [5] is -9.87%; in [8], -2.35%; in assay [9], -0.339% (inactive); in assay [12] it was -0.399% (inactive); in assay [13] it was -5.37% (inactive); in [14], -7.11% (inactive). Moreover, the max response in assay [15] was 0.711% (inactive).

Turning to `C=C(C)C(=O)OCCCCCCCCCCCCCCCC`, the Potency entry in assay [1], in assay [2], in assay [4], in [17], in [6] and in assay [7] was “inactive” each time. Besides, the Potency result in assay [18] and in assay [19] was “inactive” in each case. Besides, the activation in assay [3] is 0.746% (inactive); in assay [10] it was -3.24% (inactive); in assay [11] it was 0.0765% (inactive). The max response in [16] was -9.92%; in [5] it was -13%; in [8], -3.04%; in [9], -1.04% (inactive); in assay [12], -2.7% (inactive); in [13], 0.407% (inactive). For the same compound, the figures for the max response in [14] and in assay [15] were -1.34% (inactive) and 2.75% (inactive), respectively. For the same compound, the result in [20] was inactive.

On to `CC(C)Cc1c(C(=O)O)c(C(F)F)nc(C(F)(F)F)c1C1=NCCS1`, for which the Potency result in assay [1], in assay [2], in assay [4], in assay [17], in [6] and in assay [7] was “inactive” in each case. The Potency result in assay [18] and in [19] was “inactive” throughout. Further, the max response in assay [16] is 45.9%; in [5], -17.4%; in assay [8], -0.767%; in [9], 6.24% (inactive); in [13], 3.82% (inactive); in assay [14], -5.4% (inactive). For the same compound, in assay [15], the max response was -2.45% (inactive). Besides, the activation in assay [10] was 1.24% (inactive); in [11] it was -4.01% (inactive).

As to `CCCCCCCCCCCCCCCCCC(N)=O`, the Potency entry in [1], in assay [2], in assay [4], in assay [17], in assay [7] and in [18] was “inactive” each time. In addition, in assay [19], the Potency result is “inactive”. For the same compound, the activation in assay [3] was -6.09% (inactive); in assay [10] it was -1.76% (inactive); in assay [11], -1.31% (inactive). In addition, the max response in [16] is 51.4%; in assay [12] it was -0.969% (inactive); in [13] it was 5.14% (inactive); in assay [14], -6.14% (inactive); in assay [15], 4.74% (inactive). For the same compound, the compound was called inactive in assay [20].

Turning to `CCCCCCCOC(=O)c1ccccc1C(=O)OCCCCCCC`, the Potency result in assay [1], in assay [2], in assay [4], in assay [17], in assay [6] and in [7] was “inactive” each time. Besides, the Potency entry in assay [18] and in assay [19] was “inactive” each time. The activation in assay [3] is -3.48% (inactive); in assay [10], -1.95% (inactive); in assay [11], -0.336% (inactive). Moreover, the max response in [16] is -7.26%; in assay [5] it was -2.68%; in [8], -8.81%; in assay [9], 5.05% (inactive); in [12], 0.0123% (inactive); in assay [13], 6.19% (inactive). For the same compound, the max response in [14] was -8.86% (inactive); in assay [15], -1.98% (inactive). Besides, in assay [20], the compound was called inactive.

`CC(=O)N(CCN(C(C)=O)C(C)=O)C(C)=O`: the Potency result in assay [1], in assay [2], in assay [4], in [17], in assay [6] and in [7] was “inactive” each time. Besides, the Potency entry in assay [18] and in assay [19] was “inactive” throughout. The figures for the activation in assay [3] and in assay [10] were -10.7% (inactive) and -1.08% (inactive), respectively. Besides, the max response is 30.1% in [16]; -4.71% in [5]; -2.01% in assay [8]; -5.17% (inactive) in assay [9]; 0.299% (inactive) in [12]; -1.28% (inactive) in assay [13]. Also, the values for the max response in assay [14] and in [15] were -0.359% (inactive) and -0.996% (inactive), respectively. Also, the call in [20] was inactive.
